PubChem BioAssay (NCATS)
Inconclusive results are not listed. A call without a number means that no potency is given here. Unmarked numbers belong to inactive results. Active and inactive are the calls of the source. Calls come from the whole dose curve; as a rule, active = well fitted curve in the direction sought with a large enough effect; inconclusive = small, poorly fitted or top-dose-only effect, or another doubt; inactive = no such curve, though single readings can be large; an effect the other way counts as inactive or inconclusive.

Assays:
[1] = system: CRL-7250; test: Cytotoxic Profiling of Annotated Libraries Using Quantitative High-Throughput Screening (AID 1296008); settings: Five cell lines viability, CellTiter-Glo ATP luminescence, 48-72 h; max response: hits give low values; note: nearly all actives have a fitted effect of over 60% in size; note: potency is the fitted concentration of half-maximal effect
Method in brief: (§1)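 Cytotoxicity was measured as CellTiter-Glo ATP luminescence, read after 10 min at room temperature. Compound treatment of the cells lasted 48 or 72 hr at 37 degrees Celsius in a qHTS format.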

[2] = system: HEK293; test: as above; settings: Five cell lines viability, CellTiter-Glo ATP luminescence, 48-72 h; max response: hits give low values
Method in brief: as §1

[3] = system: HaCat; test: as above; settings: Five cell lines viability, CellTiter-Glo ATP luminescence, 48-72 h; max response: hits give low values
Method in brief: as §1

[4] = system: KB-3-1; test: as above; settings: Five cell lines viability, CellTiter-Glo ATP luminescence, 48-72 h; max response: hits give low values
Method in brief: as §1

[5] = system: NIH3T3; test: as above; settings: Five cell lines viability, CellTiter-Glo ATP luminescence, 48-72 h; max response: hits give low values
Method in brief: as §1

[6] = system: NIH3T3; test: qHTS assay to identify novel small-molecules to repurpose for Merkel cell carcinoma treatment (AID 1296009); settings: MCC and control cell lines, CellTiter-Glo viability, 72 h; at 44.8 µM (top of the series) unless noted; note: nearly all actives have a fitted effect of over 60% in size
Method in brief: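 Cell viability, measured as CellTiter-Glo luminescence, was normalized between DMSO and no-cell wells. The cells had been exposed to 8- or 11-point compound dilutions for 72 hr at 37 degree celsius.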

[7] = system: C33A; test: Primary qHTS to identify gynecologic anti-cancer compounds using libraries of approved drugs and bioactive compounds (AID 1345084); settings: Gynecologic cancer cell panel viability, ATPlite luminescence, 48 h; series mostly up to 57.5 µM; note: nearly all actives have a fitted effect of over 55% in size
Method in brief: (§2)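 Five-concentration response, 48 h; readout is ATP-driven luciferase luminescence.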

[8] = system: CAOV3; test: as above; settings: Gynecologic cancer cell panel viability, ATPlite luminescence, 48 h; series mostly up to 57.5 µM
Method in brief: as §2

[9] = system: CASKI; test: as above; settings: Gynecologic cancer cell panel viability, ATPlite luminescence, 48 h; series mostly up to 57.5 µM
Method in brief: as §2

[10] = system: Es-2; test: as above; settings: Gynecologic cancer cell panel viability, ATPlite luminescence, 48 h; series mostly up to 57.5 µM
Method in brief: as §2

[11] = system: HeLa; test: as above; settings: Gynecologic cancer cell panel viability, ATPlite luminescence, 48 h; series mostly up to 57.5 µM
Method in brief: as §2

[12] = system: Hek293T; test: as above; settings: Gynecologic cancer cell panel viability, ATPlite luminescence, 48 h, control line for the selectivity index; series mostly up to 57.5 µM
Method in brief: as §2

[13] = system: JEG-3; test: as above; settings: Gynecologic cancer cell panel viability, ATPlite luminescence, 48 h; series mostly up to 57.5 µM
Method in brief: as §2

[14] = system: OV90; test: as above; settings: Gynecologic cancer cell panel viability, ATPlite luminescence, 48 h; series mostly up to 57.5 µM
Method in brief: as §2

[15] = system: PA-1; test: as above; settings: Gynecologic cancer cell panel viability, ATPlite luminescence, 48 h; series mostly up to 57.5 µM
Method in brief: as §2

Compound	max response [1]	max response [2]	max response [3]	outcome [4]	outcome [5]	outcome [6]	Potency [7]	Potency [8]	outcome [9]	Potency [10]	Potency [11]	Potency [12]	Potency [13]	Potency [14]	Potency [15]	outcome [1]	max response [4]	Potency [2]
CC1=COC(OC2OC(CO)C(O)C(O)C2O)C2C(CO)CC(OC(=O)/C=C/c3ccc(O)cc3)C12 (stereo not given)	0.792%	0.352%	1.84%	inactive	inactive	inactive [at 17.4 µM]	inactive	inactive	inactive	inactive	inactive	inactive	inactive	inactive	inactive	–	–	–
C=CC(C)(O)CC/C=C(\C)C(=O)O[C@@H]1[C@@H](O)[C@H](OC(C)(C=C)CC/C=C(\C)C(=O)O)O[C@H](CO)[C@H]1OC(=O)/C(C)=C/CCC(C)(O)C=C (stereo not given in full)	–	-0.372%	-21.2%	inactive	inactive	inactive [at 17.4 µM]	inactive	inactive	inactive	inactive	inactive	inactive	inactive	inactive	inactive	inactive	–	–
C=CCC1=C[C@]2(OC)[C@H](C)[C@@H](c3ccc(OC)c(OC)c3)O[C@]2(OC)CC1=O	4.13%	-10.4%	-0.368%	inactive	inactive	inactive	inactive	inactive	inactive	inactive	inactive	inactive	inactive	inactive	inactive	–	–	–
O=C(/C=C/c1ccc(O)cc1)O[C@@H]1C[C@@](O)(C(=O)O)C[C@@H](O)[C@@H]1O	-19.8%	-2.92%	-16.3%	–	inactive	inactive	inactive	inactive	inactive	inactive	inactive	inactive	inactive	inactive	inactive	–	5.75%	–
Cc1cc(CO)c(O)c(C(=O)CC2CC(=O)NC(=O)C2)c1	–	4.74%	-10.8%	inactive	inactive	inactive	inactive	inactive	inactive	inactive	inactive	inactive	inactive	inactive	inactive	inactive	–	–
CC(C)c1ccc2c(c1)[C@H](O)CC1[C@@](C)(C(=O)O)CCC[C@]21C (stereo not given in full)	-0.592%	-18.5%	-16.8%	–	inactive	inactive	inactive	inactive	inactive	inactive	inactive	inactive	inactive	inactive	inactive	–	-0.988%	–
CCCNCCOc1ccc(NC(=O)c2c[nH]c3c2C(=O)CCC3)cc1F	-8.08%	-31.5%	-4.5%	–	inactive	inactive	inactive	inactive	inactive	inactive	inactive	inactive	inactive	inactive	inactive	–	6.85%	–
O=C(/C=C/N1C[C@@H]2C[C@@H]1CN2c1ccccn1)c1ccccc1O	–	4.78%	3.55%	inactive	inactive	inactive	inactive	inactive	inactive	inactive	inactive	inactive	inactive	inactive	inactive	inactive	–	–
C[C@]12CCC[C@](C)(C(=O)O)C1CCC13CC(CO)C(CCC12)C3 (stereo not given in full)	-1.66%	2.28%	-11.1%	–	inactive	inactive	inactive	inactive	inactive	inactive	inactive	inactive	inactive	inactive	inactive	–	8.03%	–
CC[C@@H](Nc1c(Nc2cccc(C(=O)N(C)C)c2O)c(=O)c1=O)c1ccc(C)o1	–	0.867%	-4.91%	inactive	inactive	inactive	inactive	inactive	inactive	inactive	inactive	inactive	inactive	inactive	inactive	inactive	–	–
CC(C)C(NC(=O)c1ccc(O)cc1)C(=O)N1CCCC1C(=O)Nc1c(O)cccc1C(=O)O (stereo not given)	-0.89%	-9.61%	-4.47%	–	inactive	inactive [at 17.4 µM]	inactive	inactive	inactive	inactive	inactive	inactive	inactive	inactive	inactive	–	5.36%	–
COC(=O)C[C@@H]1C(C(=O)O)=CO[C@@H](O[C@@H]2O[C@H](CO)[C@@H](O)[C@H](O)[C@H]2O)/C1=C\COC(=O)/C=C/c1ccc(O)c(OC)c1	2.29%	-2.42%	-1.38%	inactive	inactive	inactive [at 17.4 µM]	inactive	inactive	inactive	inactive	inactive	inactive	inactive	inactive	inactive	–	–	–
CC(=O)NCC1CN(c2ccc(-c3ccc(CNCc4cn[nH]n4)cc3)c(F)c2)C(=O)O1 (stereo not given)	0.231%	–	1.71%	–	inactive	inactive	inactive	inactive	inactive	inactive	inactive	inactive	inactive	inactive	inactive	–	-15.8%	1300 nM (active)
